These results are taken from PubChem BioAssay (NCATS).

SMILES strings stand for the structures. Where “and” joins values, the source holds several entries; their conditions need not be identical. Equal entries are not always repeated. Inconclusive results are not listed. Values without a mark were called inactive. Calls of active or inactive are those of the source. The call rests on the fitted dose curve; in most records, active means well fitted curve in the direction sought with a large enough effect; inconclusive means small, poorly fitted or top-dose-only effect, or another doubt; inactive means no such curve, though single readings can be large; an effect the other way counts as inactive or inconclusive.

The subject of assay [1] is CRL-7250. Kind of assay: Cytotoxic Profiling of Annotated Libraries Using Quantitative High-Throughput Screening (AID 1296008). Further: nearly all actives have a fitted effect of over 60% in size. On max response: on the % scale 0 is the no-effect control and ±100 the full control effect. The conditions noted are these: Five cell lines viability, CellTiter-Glo ATP luminescence, 48-72 h; max response: stronger effect = lower value. The gist of the method: (§1)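 Cytotoxicity was measured as CellTiter-Glo ATP luminescence, read after 10 min at room temperature. Compound treatment of the cells lasted 48 or 72 hr at 37 degrees Celsius in a qHTS format.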
(ATP-based viability assays read luminescence as a measure of living cells.)

In assay [2] the test system is KB-3-1. The assay is described as above. The conditions noted are these: Five cell lines viability, CellTiter-Glo ATP luminescence, 48-72 h; max response: stronger effect = lower value. The gist of the method:
as §1

In assay [3] the test system is NIH3T3. The assay is described as above. The conditions noted are these: Five cell lines viability, CellTiter-Glo ATP luminescence, 48-72 h; max response: stronger effect = lower value. The gist of the method:
as §1

Assay [4] has as its system MCC-13. Kind of assay: qHTS assay to identify novel small-molecules to repurpose for Merkel cell carcinoma treatment (AID 1296009). Further: nearly all actives have a fitted effect of over 60% in size. As to conditions: MCC and control cell lines, CellTiter-Glo viability, 72 h; series mostly up to 46 µM. A digest of the protocol:
(§2)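 After compound transfer in DMSO, plates were kept 72 hr at 37 degree celsius. Luminescent ATP signal from CellTiter-Glo served as viability measure, normalized against DMSO and no-cell controls.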
On the technique in general: In qHTS, concentration-response curves come from the screen itself.

In assay [5] the test system is MCC-26. Described as above. The conditions noted are these: MCC and control cell lines, CellTiter-Glo viability, 72 h; series mostly up to 46 µM. A digest of the protocol:
as §2

Assay [6] has as its system MKL-1. The assay is described as above. As to conditions: MCC and control cell lines, CellTiter-Glo viability, 72 h; series mostly up to 46 µM. The gist of the method:
as §2

Assay [7] has as its system MKL-2. The assay is described as above. The conditions noted are these: MCC and control cell lines, CellTiter-Glo viability, 72 h; series mostly up to 46 µM. The gist of the method:
as §2

Assay [8] has as its system UISO. The description is as above. The conditions noted are these: MCC and control cell lines, CellTiter-Glo viability, 72 h; series mostly up to 46 µM. A digest of the protocol: as §2
The subject of assay [9] is WaGa. The assay is described as above. The conditions noted are these: MCC and control cell lines, CellTiter-Glo viability, 72 h; series mostly up to 46 µM. A digest of the protocol: as §2
Assay [10] deals with C33A. Description: Primary qHTS to identify gynecologic anti-cancer compounds using libraries of approved drugs and bioactive compounds (AID 1345084). Further: nearly all actives have a fitted effect of over 55% in size. The conditions noted are these: Gynecologic cancer cell panel viability, ATPlite luminescence, 48 h; series mostly up to 57.5 µM. The gist of the method:
(§3)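 In this quantitative HTS, cell killing is estimated from loss of ATP-dependent luciferase light. Cells see five compound concentrations over a 48 h exposure.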

Assay [11] has as its system CASKI. The description is as above. The conditions noted are these: Gynecologic cancer cell panel viability, ATPlite luminescence, 48 h; series mostly up to 57.5 µM. A digest of the protocol:
as §3

The test system of assay [12] is Es-2. The assay is described as above. As to conditions: Gynecologic cancer cell panel viability, ATPlite luminescence, 48 h; series mostly up to 57.5 µM. The gist of the method:
as §3

In assay [13] the test system is TAB165. Description: qHTS profiling for inhibitors of Plasmodium falciparum proliferation (AID 504749). Further: nearly all actives have a fitted effect of over 60% in size. As to conditions: P. falciparum in erythrocytes, SYBR Green DNA, 72 h; series mostly up to 28.7 µM. The gist of the method: (§4)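 Three-day growth assay of blood-stage parasites in erythrocytes (0.3% parasitemia, 2.5% hematocrit) at 37 C, 5% CO2, quantified by SYBR Green DNA staining after overnight detergent lysis.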

In assay [14] the test system is CAOV3. Description: Primary qHTS to identify gynecologic anti-cancer compounds using libraries of approved drugs and bioactive compounds (AID 1345084). Further: nearly all actives have a fitted effect of over 55% in size. As to conditions: Gynecologic cancer cell panel viability, ATPlite luminescence, 48 h; series mostly up to 57.5 µM. The gist of the method:
as §3

For assay [15], the system named is W2. Kind of assay: qHTS profiling for inhibitors of Plasmodium falciparum proliferation (AID 504749). Further: nearly all actives have a fitted effect of over 60% in size. The conditions noted are these: P. falciparum in erythrocytes, SYBR Green DNA, 72 h; series mostly up to 28.7 µM. The gist of the method:
as §4

Assay [16] concerns HEK293. Kind of assay: Cytotoxic Profiling of Annotated Libraries Using Quantitative High-Throughput Screening (AID 1296008). Further: nearly all actives have a fitted effect of over 60% in size. On max response: on the % scale 0 is the no-effect control and ±100 the full control effect. As to conditions: Five cell lines viability, CellTiter-Glo ATP luminescence, 48-72 h; max response: stronger effect = lower value. The gist of the method: as §1
The test system of assay [17] is HaCat. Described as above. The conditions noted are these: Five cell lines viability, CellTiter-Glo ATP luminescence, 48-72 h; max response: stronger effect = lower value. A digest of the protocol:
as §1

In assay [18] the test system is HACAT. Description: qHTS assay to identify novel small-molecules to repurpose for Merkel cell carcinoma treatment (AID 1296009). Further: nearly all actives have a fitted effect of over 60% in size. The conditions noted are these: MCC and control cell lines, CellTiter-Glo viability, 72 h; at 44.8 µM (top of the series) unless noted. The gist of the method:
as §2
Potency means the concentration at half of the fitted maximal effect.

Consider `C[C@]12CC[C@H]3[C@@H](CCC4=CC(=O)CC[C@@]43C)[C@@H]1CC[C@@H]2C(=O)CO`, for which the max response was -11.9% in assay [1], -3.06% in [2] and -2.44% in assay [3]. Also, the Potency entry in assay [4], in assay [5], in [6], in assay [7], in assay [8] and in assay [9] was “inactive” each time. In addition, the Potency entry in assay [10], in assay [11] and in assay [12] was “inactive” each time.
For the compound `COc1cc(-c2ccc(=O)[nH]n2)ccc1OC(F)F`, the Potency in assay [13] was 0.282 µM (active); in assay [1] it was 1.19 µM (active). For the same compound, in [3], the max response is -9.32%. Further, the Potency entry in [4], in assay [5], in assay [6], in [7], in assay [9] and in [10] was “inactive” each time. In addition, the Potency entry in [14], in assay [11] and in assay [12] was “inactive” throughout.
Consider `NC(=NCCCCCCN=C(N)/N=C(\N)Nc1ccc(Cl)cc1)/N=C(\N)Nc1ccc(Cl)cc1`, for which the Potency in assay [13] was 0.794 µM (active); in assay [15], 849 nM (active); in [16] it was 7.5 µM (active) and 7.31 µM (active); in [2], 8.2 µM (active); in [4], 26.6 µM (active); in assay [6] it was 6.68 µM (active). The Potency in [7] was 2.99 µM (active); in assay [8], 9.44 µM (active); in [9] it was 8.41 µM (active). The Potency entry in [11] and in [12] was “inactive” throughout.
Turning to `O=c1c(-c2ccccc2)c1-c1ccccc1`, the Potency in assay [13] is 10 µM (active); in assay [15], 15100 nM (active); in assay [16], 23.7 µM (active); in assay [6] it was 26.6 µM (active); in [7] it was 13.3 µM (active); in assay [8] it was 26.6 µM (active). Also, the Potency in [9] was 18.8 µM (active). Also, in [5], the Potency entry is “inactive”.
On to `Cc1cc(N)c2cc(NC(=O)Nc3ccc4nc(C)cc(N)c4c3)ccc2n1`, for which the Potency in assay [13] was 5.62 µM (active); in [15], 849 nM (active). Besides, the figures for the max response in [17], in assay [2] and in assay [3] were -0.42%, -4.37% and -1.27%, respectively. For the same compound, the Potency result in assay [4], in [5], in [7], in [8], in [10] and in assay [14] was “inactive” throughout. Moreover, the Potency result in assay [11] and in assay [12] was “inactive” throughout.
Turning to `COc1cc(/C=C/C(=O)O[C@H]2CC[C@]34C[C@]35CC[C@]3(C)[C@@H]([C@H](C)CCC=C(C)C)CC[C@@]3(C)[C@@H]5CC[C@H]4C2(C)C)ccc1O`, the max response in assay [16] was 2.65%; in assay [2], 0.76% and -6.22%; in assay [3] it was 0.391%. For the same compound, the compound was classed as inactive in [17] and in assay [18]. In addition, the Potency result in assay [4], in assay [5], in [6], in assay [7], in assay [8] and in [9] was “inactive” throughout. Besides, the Potency entry in assay [10], in [14], in assay [11] and in [12] was “inactive” throughout.
Regarding `COc1cc(C=C2CCC/C(=C\c3ccc(O)c(OC)c3)C2=O)ccc1O`, the Potency in [1] was 15 µM (active); in assay [3], 16.8 µM (active); in [4], 26.6 µM (active); in assay [6], 4.22 µM (active); in assay [7], 2.99 µM (active); in assay [8] it was 21.1 µM (active). The Potency in [9] was 5.31 µM (active). Besides, the Potency entry in assay [12] was “inactive”.
Consider `COc1cccc(CCc2ccccc2OCC(CN(C)C)OC(=O)CCC(=O)O)c1` (configuration not stated), for which the Potency in assay [13] was 4.47 µM (active); in assay [15] it was 757 nM (active). Further, the figures for the max response in assay [1], in [2] and in assay [3] were 3.68%, -2.49% and -1.97%, respectively. Besides, the Potency result in assay [4], in assay [5], in [6], in [8], in assay [10] and in assay [14] was “inactive” throughout. The Potency result in assay [11] and in assay [12] was “inactive” in each case.
With `CCOc1ccc2nc3cc(N)ccc3c(N)c2c1`, the Potency was 10 µM (active) in assay [13]; 3380 nM (active) in assay [15]; 11.9 µM (active) in assay [1]; 5.96 µM (active) in assay [6]; 2.99 µM (active) in assay [7]; 8.41 µM (active) in [8]. In addition, the Potency in assay [9] is 2.11 µM (active); in assay [14] it was 12.6 µM (active). For the same compound, the max response was -2.56% in [17] and -2.82% in assay [2]. The Potency entry in [5] and in [12] was “inactive” throughout.
Take `CN(C(=O)CN(CCO)CC(=O)N(C)C(C)(C)Cc1ccccc1)C(C)(C)Cc1ccccc1`: the Potency is 3610 nM (active) in assay [15] and 16.8 µM (active) in assay [7]. Further, the max response was -0.203% in assay [17] and -13.8% in assay [2]. Further, the Potency entry in [5], in assay [10], in assay [11] and in [12] was “inactive” throughout.
With `O=C(Nc1ccc(Cl)c(Cl)c1)C1CC1`, the Potency entry in [13], in assay [15], in assay [4], in [5], in assay [6] and in assay [7] was “inactive” in each case. Moreover, the Potency result in assay [8], in assay [9], in [10], in assay [11] and in [12] was “inactive” throughout. Also, the max response in [2] is -14.1%; in assay [3], -1.64%.
Consider `Nc1ccc(C(=O)Nc2ccccc2N)cc1`, for which the Potency result in assay [13], in assay [10], in assay [14] and in assay [11] was “inactive” throughout. Besides, the max response in assay [2] was -27.7%. For the same compound, the Potency in assay [6] was 18.8 µM (active); in assay [7], 5.96 µM (active); in assay [9] it was 2.66 µM (active).
Consider `Oc1ccc(Cl)cc1Sc1cc(Cl)ccc1O`, for which the max response in [17] was 2%; in assay [3] it was -21.9%. For the same compound, the Potency result in assay [5], in [14] and in assay [11] was “inactive” each time. Besides, the Potency in [6] is 21.1 µM (active); in assay [8], 18.8 µM (active); in [9], 21.1 µM (active).
`CN1CCCC(CC2c3ccccc3Sc3ccccc32)C1` (configuration not stated): the max response was 2.06% in assay [17] and 7.2% in assay [2]. Further, the Potency result in assay [5], in assay [11] and in assay [12] was “inactive” in each case. Moreover, the Potency in [7] and in [8] was 23.7 µM (active) in each case.
Take `NC(CO)(CO)CO`: the Potency entry in assay [13], in assay [15], in assay [4], in [5], in [6] and in assay [7] was “inactive” each time. The Potency entry in assay [8], in assay [9], in [10], in [14], in assay [11] and in assay [12] was “inactive” throughout. In addition, the max response in assay [2] is 3.6%; in [3], -20%.
As for `CC(C)(C)CC(C)(C)c1ccc(O)c(Cc2ccc(Cl)cc2Cl)c1`, the Potency in assay [13] was 0.794 µM (active); in assay [15], 426 nM (active). Besides, the max response in [2] is -6.63%. Besides, the Potency entry in assay [10], in assay [14] and in [11] was “inactive” each time.
For `Cc1cccc(C)c1NC(=O)CN1CCN(CCCC(c2ccc(F)cc2)c2ccc(F)cc2)CC1`, the Potency in assay [15] is 4550 nM (active). For the same compound, in assay [2], the max response is -1.23%. The Potency entry in [4], in assay [5], in assay [6], in assay [8], in [9] and in [11] was “inactive” throughout. In addition, the Potency entry in [12] was “inactive”.
Regarding `Oc1c(I)cc(I)c2cccnc12`, the result in assay [17] and in [18] was inactive. Moreover, in assay [2], the max response was -18.8%. The Potency result in assay [4], in assay [5], in assay [10], in [14] and in [11] was “inactive” in each case. In addition, the Potency in assay [6] is 18.8 µM (active); in assay [7], 11.9 µM (active).
